Compound activity as filed in PubChem BioAssay.
PostGolgi ctrl – inhibits growth of the yeast control strain; efflux-deficient yeast background strain, growth absorbance A615, 16 h; inhibition, % at 10 µM; actives 5% (n = 98,000); AID 738
CYP2C19 activ – increases human CYP2C19 enzyme activity; P33261; recombinant CYP2C19, luciferin-H EGE luminescence; stronger effect = higher value; 0 = fully inhibited enzyme, 1 = untreated enzyme; activation factor at 5 µM; 96,000 tested, under 10 active;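 active = activation factor of at least 2 at 5 µM in the primary screen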;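 also: 0 = wells with 2.5 mM tranylcypromine and 1 = vehicle-only wells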
CYP2C9 activ – increases human cytochrome P450 2C9 activity; recombinant CYP2C9, luciferin-H conversion, luminescence; stronger effect = higher value; factor 1 = untreated enzyme, 0 = blocked; AID 1024; activation factor at 5 µM; actives 1.4% (n = 96,000);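 active = activation factor of 2 or more for CYP2C9 at a 5 µM dose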;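 also: 0 = sulfaphenazole-blocked wells and 1 = vehicle-only wells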
Target sequence (P11712 whole entry, looked up): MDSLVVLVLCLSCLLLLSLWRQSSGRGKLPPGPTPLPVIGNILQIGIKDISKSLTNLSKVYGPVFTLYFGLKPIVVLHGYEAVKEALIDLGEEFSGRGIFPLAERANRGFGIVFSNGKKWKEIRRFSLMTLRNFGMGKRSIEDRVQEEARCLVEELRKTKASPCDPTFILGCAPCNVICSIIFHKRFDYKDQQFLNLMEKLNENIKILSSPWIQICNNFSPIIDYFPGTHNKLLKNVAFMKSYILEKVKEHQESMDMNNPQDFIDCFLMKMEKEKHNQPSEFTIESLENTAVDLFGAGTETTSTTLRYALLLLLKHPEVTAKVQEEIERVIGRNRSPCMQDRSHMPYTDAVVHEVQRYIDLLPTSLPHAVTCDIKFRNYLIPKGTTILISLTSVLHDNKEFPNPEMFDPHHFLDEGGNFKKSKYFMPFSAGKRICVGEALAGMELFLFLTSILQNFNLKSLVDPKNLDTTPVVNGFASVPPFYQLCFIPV
CYP2C9 inhib – human CYP2C9 inhibition | P11712 | actives 20% (n = 96,000) | CYP2C9 Supersomes, luciferin-H conversion, luminescence | inhibition, % at 5 µM | AID 777;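 active = blocking of liver enzyme CYP2C9 beyond about 50% at 5 µM, limit read from the data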
CYP2C19 inh – human CYP2C19 inhibition; CYP2C19 Supersomes, luciferin-H EGE luminescence, 30 min; inhibition, % at 5 µM; actives 21% (n = 96,000); P33261;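 active = CYP2C19 inhibition above a set limit at 5 µM in the primary screen, cut at about 50% in these data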;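 also: plate controls were negative control wells for no effect and 2.5 mM tranylcypromine positive control for full effect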
PostGolgi yeast – growth inhibition of a yeast mutant, post-Golgi transport screen | post-Golgi transport phenotypic cell assay | inhibition, % at 10 µM | actives 0.9% (n = 98,000) | AID 739;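 also: yeast cells grown in 1536-well plates; yeast grown about 18 h at 30C before absorbance read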
* = called active by the depositor; . = no result given. Compounds with a hit are over-represented: about 32% of the library has one in this group of screens. Rule as the data show it, unless noted: active = inhibition above about 30%; inactive = the rest.

SMILES	PostGolgi ctrl	CYP2C19 activ	CYP2C9 activ	CYP2C9 inhib	CYP2C19 inh	PostGolgi yeast
Cc1noc(C)c1S(=O)(=O)N1CCCC(C(=O)N2CCC(C)CC2)C1 (configuration not stated)	0	1	1	-1	0	4
CSc1nc(Oc2ccc3ccccc3c2)c2sccc2n1	0	0.8	0.1	87*	20	-6
Cc1cc(C)n2c(SCC(=O)Nc3c(C)n(C)n(-c4ccccc4)c3=O)nnc2n1	12	1.1	0.8	24	-14	5
CCCCN(CCCC)S(=O)(=O)c1ccc2[nH]c(=O)[nH]c2c1	-1	0.9	0.5	48	13	3
CC1=CC(C)(C)Nc2ccc(OC(=O)CN3C(=O)c4cccc5cccc(c45)C3=O)cc21	-8	0.7	0.6	40	27	33*
CC(C)Cn1cc(C(=O)NCC2CCCO2)c2c3ccccc3n(C)c2c1=O (configuration not stated)	23	0.8	0.7	26	24	3
C=CCn1c(CCNC(=O)c2cccs2)nnc1SCC(=O)Nc1cccc(F)c1	15	0.3	0.1	90*	72*	3
Cc1ccc(C(=O)NCCn2cc(SCC(=O)Nc3cc(C)on3)c3ccccc32)cc1	9	0.1	0.1	86*	91*	-7
c1ccc(CN2CCN(c3nc4ccccc4c4ccccc34)CC2)cc1	18	0.7	0.1	92*	28	3
CCC(=O)N1CCN(c2ccccc2NC(=O)Cc2ccccc2)CC1	-2	0.4	0.6	42	59*	4
CC(C)(C)c1ccc(C(=O)Nc2cnccn2)cc1	7	0.9	0.8	24	12	13
O=c1[nH]nc(Cc2ccc3ccccc3n2)c2ccccc12	17	0.9	0.9	14	8	10
CC1C/C(=C/c2cccn2C)C(=O)/C(=C/c2cccn2C)C1 (configuration not stated)	41*	1	1	1	4	12
C#CC(=O)N(c1cc(OC)ccc1OC)C(C(=O)NC1CCCC1)c1cccs1 (configuration not stated)	-8	0.7	0.8	25	28	14
Cc1c(/C=N/n2cnnc2)c2ccccc2n1C	2	0.2	0.8	20	77*	9
CCOc1ccc(-c2nnc(-c3ccncc3)o2)cc1	23	0	0.6	44	99*	10
O=C(Nc1ccc2c(c1)OCO2)c1cncc(Br)c1	18	0.9	0.9	8	14	4
CCCN1C2=NS(=O)(=O)CCN2c2ccccc21	-1	1	1.2	-21	-1	-1
COc1ccc2cc(CN(CCCN3CCOCC3)Cc3nnnn3C3CCCC3)c(=O)[nH]c2c1	3	0.7	1	5	32	-2
CCOC(=O)c1ccc(NC(=O)CCc2nc(-c3ccc(C)cc3)no2)cc1	5	0.3	0.1	94*	70*	3
COc1ccc2cc(CN(Cc3cccnc3)Cc3nnnn3Cc3ccccc3)c(=O)[nH]c2c1	7	0.1	0.1	90*	93*	-8
O=C(Nc1ccc(N2C(=O)C3C4C=CC(C4)C3C2=O)cc1)Nc1nncs1 (configuration not stated)	.	1.1	1.3	-32	-12	.
COc1ccc(NC(=O)CNS(=O)(=O)c2ccc3nc(C)sc3c2)c(OC)c1	7	0.7	0.5	51*	28	7
Cc1ccccc1C(=O)NNc1ccc([N+](=O)[O-])cc1	4	0.9	1	0	15	6
c1ccc2c(c1)CCN(c1nc3ccccc3n3cnnc13)C2	43*	0.9	1.1	-6	12	-5
SMILES	PostGolgi ctrl	CYP2C19 activ	CYP2C9 activ	CYP2C9 inhib	CYP2C19 inh	PostGolgi yeast
O=C(OCN1C(=O)c2ccccc2C1=O)c1cccs1	-1	0.9	1.2	-22	14	-1
COc1ccc(OC)c2c1sc(=NC(=O)C(C)C)n2C	24	0.3	0.3	71*	71*	-4
COc1ccc(/C=C2\CCCC3C2=NN(C(=O)c2scnc2C)C3c2ccc(OC)c(OC)c2)cc1OC (configuration not stated)	0	1	1	0	-4	10
Cc1ccc(S(=O)(=O)Nc2ccc3nc(-c4cccn4C)[nH]c3c2)cc1	-4	0	0	100*	100*	-7
COc1ccc(OC)c(Nc2cc(-c3ccccc3)nc(N)n2)c1	6	0.2	0.2	79*	80*	-6
CCCCNC(=O)C(=O)NC(C)CCc1ccccc1 (configuration not stated)	3	0.8	0.9	6	20	-5
Cc1cc(N2CCOCC2)n2nc(C)c(-c3ccccc3)c2n1	17	1	1	2	0	-8
CN(C)CCCNC(=O)c1cc(S(=O)(=O)N2CCOCC2)ccc1F	-2	0.9	1.4	-39	7	-16
CCOC(=O)C1CCCN(C(=O)C(C)Oc2ccc(Cl)cc2Cl)C1 (configuration not stated)	18	0.6	0.5	51*	40	-6
NC1=NC2(CCCCC2)n2c(nc3ccccc32)N1	14	1	1	1	0	12
N#CC1(c2ccccc2)CCCN1C(=O)c1ccccc1Cl (configuration not stated)	17	1.1	1	0	-5	-1
C=CCn1c(COc2ccc(Cl)cc2)nnc1SCC(=O)N1CC(=O)Nc2ccccc21	-5	0.7	2.6*	-156	31	-6
O=C(Nc1nc(-c2ccc(Cl)cc2)cs1)c1cccnc1	7	0.4	0.6	40	61*	-5
CN1c2ccccc2C(O)=C(C(=S)Nc2ccccc2)S1(=O)=O	20	1	0.2	82*	1	-25
Cc1ccc(C2=N/C(=C\N3CCCCC3)C(=O)O2)cc1	7	0.2	0.3	66*	84*	-4
N#Cc1c2n(c(=S)n(-c3ccccn3)c1=O)CCCCC2	-2	1	0.9	8	2	2
COCC(=O)Nc1ccc(C(C)C)cc1	-4	0.8	0.9	7	16	15
O=C(NCCCn1ccnc1)C(F)(F)C(F)(F)C(=O)NCCCn1ccnc1	11	0.8	0	98*	16	-1
COc1ccccc1-n1c(CNC(=O)c2ccco2)nnc1SCC(=O)Nc1cc(C)ccc1C	0	0.8	2*	-103	18	-5
